Experimental data from PubChem BioAssay AID504582 (Broad Institute, 2011).
In all, about 340,000 compounds went through this assay and about 2,300 (0.68%) were called active. This excerpt belongs to a sample that is enriched for actives. A number with no mark means an inactive call. No stated cut-off is given here; in the data, active means growth rescue above about 28% (passing the limit was not always enough); inconclusive means no clear call, values can overlap the other calls.

Test: rescue of yeast from PfHsp40 toxicity, primary screen, S. cerevisiae, ATP luminescence (AID 504582);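 further: yeast W303a lacking pdr1 and pdr3 grown in galactose medium; growth measured after three days at 30 °C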
Conditions: S. cerevisiae expressing PfHsp40, growth rescue, at 12.5 µM, stronger effect = higher value
CN(C)CCCn1c(SCCN2C(=O)c3ccccc3C2=O)nc2ccccc2c1=O showed a growth rescue of -0.077%. O=C(NCc1ccco1)C1CCCN(S(=O)(=O)c2cnc[nH]2)C1 (configuration not stated) showed a growth rescue of 0.411%. Work on CC(NC(=O)c1ccco1)C(=O)Nc1nc(-c2ccccn2)cs1 (configuration not stated) yielded a growth rescue of -0.236%. In the case of O=S(=O)(c1cccc(Cn2nnc(-c3ccc(F)cc3)n2)c1)N1CCOCC1, the growth rescue is reported as 1.33%. In the case of COc1ccc(S(=O)(=O)n2nc(C)c(S(=O)(=O)N3CCOCC3)c2C)cc1, the growth rescue is reported as 0.381%. In the case of O=C(NCCCN1CCOCC1)c1cc(-c2cccc(O)c2)on1, the growth rescue is reported as 44.1% (active). In the case of CCc1cc2c(=O)c(-c3ccon3)c(N)oc2cc1OC, the growth rescue is reported as -0.783%. In the case of COc1ccc2[nH]c3c(C)c4cc[n+](C)cc4c(C)c3c2c1, the growth rescue is reported as 122% (active). For O=C(NNC(=S)NC(=O)c1cn(-c2ccccc2)nc1-c1ccccc1)c1ccncc1, the growth rescue was 117% (active). With COC(=O)[C@@H]1C[C@@]2(O)[C@H](O)[C@H](O)[C@H](O)C[C@H]2N1Cc1ccc(C(C)(C)C)cc1 the growth rescue was 29% (active). OC(COc1ccc(F)cc1Cl)CN1CCc2ccccc2C1 (configuration not stated) gave a growth rescue of 0.0845%. COc1ccc(C2N=C(N)N=C(N)N2c2ccccc2)cc1OC (configuration not stated) showed a growth rescue of 0.038%. In the case of Nc1cc(N)nc(SCC(=O)Nc2cccc(S(=O)(=O)N3CCCCC3)c2)n1, the growth rescue is reported as 0.009%. Cc1ccccc1-c1n[nH]c(=S)n1/N=C/c1ccc(-c2ccccc2Br)o1 gave a growth rescue of 0.454%. In the case of Nc1ccccc1SC(C[N+](=O)[O-])c1ccccc1 (configuration not stated), the growth rescue is reported as 33.7% (active). For O=C(NNC(=O)c1cc(S(=O)(=O)N2CCCCC2)ccc1Cl)c1ccccc1O, the growth rescue was 91.7% (active). Work on Cn1c(=O)n(C)c2cc(C(=O)Nc3ccc(Br)cc3)ccc21 yielded a growth rescue of -1.51%. With O=C(O)CCCCOn1ccnc1 the growth rescue was -2.14%. Molecule COc1ccc(-c2nc3n(c(=O)c2C#N)CCS3)c(OC)c1 has a growth rescue of -0.93%. Cc1cccc(-c2oc3ccc(-c4ccc5c(c4)OCO5)cc3c2C#Cc2cncn2C)c1 showed a growth rescue of 0.141%. COc1ccccc1C(=O)NCC(=O)OCC(=O)Nc1nnc(-c2ccccc2)o1 gave a growth rescue of -1.88%. In the case of Cc1onc(-c2ccccc2)c1C(=O)NNC(=S)NC(=O)c1ccc(F)cc1, the growth rescue is reported as 45.5% (active). For COc1ccccc1OCC(=O)Nc1c2c(nn1-c1ccc(F)cc1)CS(=O)(=O)C2, the growth rescue was 3.47%. Work on O=S(=O)(NCc1ccccc1)c1ccc(S(=O)(=O)N2CCCC2)cc1 yielded a growth rescue of 0.759%. In the case of COc1ccc(NCc2nnc(SCc3ccccc3)n2-c2ccc(OC)cc2)cc1, the growth rescue is reported as -1.36%. With CCCc1nnc(NC(=O)CCC(=O)NC2CC2)s1 the growth rescue was 0.339%. COc1ccc2[nH]c3c(c2c1)CCN[C@H]3C gave a growth rescue of -1.47%. With CC(=O)c1cccc(-c2ccc(CN3C(CC(C)C)C(=O)N(Cc4cn(CC5CCCCC5)nn4)CCS3(=O)=O)cc2)c1 (configuration not stated) the growth rescue was 0.3%. For COc1ccc(OCC(O)CNCCNc2nccc(C(F)(F)F)n2)cc1 (configuration not stated), the growth rescue was 62.4% (active). For Cc1ccc(S(=O)(=O)N2CCOCC2)cc1C(=O)Nc1ccccc1N1CCCC1, the growth rescue was 0.57%. Molecule COc1ccccc1C(=O)Nc1ccc(OCc2nnc3c4ccccc4c(C)nn23)cc1 has a growth rescue of 1.5%. In the case of COc1ccc(C(=O)N(C)CC(O)c2ccccc2)cc1OC1CCN(C(C)=O)CC1 (configuration not stated), the growth rescue is reported as 2.54%. CCN(CC(=O)Nc1c(F)cccc1F)C(=O)CN1c2cccc3cccc(c23)S1(=O)=O showed a growth rescue of 0.416%. For COc1ccc2c(c1)C=CC1(O2)N(CCO)c2ccccc2C1(C)C (configuration not stated), the growth rescue was -0.159%. Work on Cc1c(C(=O)Nc2ccccn2)oc2ccc(Br)cc12 yielded a growth rescue of -0.794%. Work on CC1(C)C2CCC1(C)C(OC(=O)CCn1ccnc1)C2 (configuration not stated) yielded a growth rescue of -1.93%. With COc1ccc(NC(=O)/C(Cl)=C(/Cl)S(=O)Cc2ccc(C)cc2)cn1 (configuration not stated) the growth rescue was 278% (active). With CCCc1ccc(OCC(=O)NNC(=S)NC(=O)c2ccco2)cc1 the growth rescue was 58% (active). C#CCOCCOCCOCCNc1nc(N2CCN(C(=O)[C@H](CCCN=C(N)N)n3cc(C(N)[C@@H](C)CC)nn3)CC2)nc(N2CCN(C(=O)[C@H](CO)n3cc([C@@H](N)C(C)C)nn3)CC2)n1 (some centres not stated) showed a growth rescue of -0.354%. Work on COc1ccc(C(CNC(=O)c2ccc(NS(=O)(=O)c3ccc(F)c(C)c3)cc2)N(C)C)cc1 (configuration not stated) yielded a growth rescue of -1.73%. Molecule CCOc1ccc(NS(=O)(=O)c2ccc(C)c(C(N)=O)c2)cc1 has a growth rescue of -1.27%. CCOC(=O)N1CCN(C(=O)C(=O)Nc2sc3c(c2C#N)CC(C)(C)OC3)CC1 showed a growth rescue of -1.13%. With COc1cc(C#Cc2ccc3cc(CCCO)oc(=O)c3c2)cc(OC)c1 the growth rescue was 45.9% (active). For O=C1CC(=O)Nc2cc(S(=O)(=O)N3CCN(c4cccc(C(F)(F)F)c4)CC3)ccc2N1, the growth rescue was -1.27%. CSCc1cc(N2CCOCC2)nc(SCc2ccc(Cl)cc2Cl)n1 showed a growth rescue of 21.9%. For COc1cc(/C=N/O)cc(Br)c1OS(=O)(=O)c1ccc(C)cc1, the growth rescue was -0.295%. In the case of Cc1c(C(=O)NCCN2C(=O)S/C(=C\c3cccs3)C2=O)cccc1[N+](=O)[O-], the growth rescue is reported as 0.66%. Work on Cc1cccc(N2C(=O)c3ccc(C(=O)Nc4cccc(C(=O)O)c4)cc3C2=O)c1 yielded a growth rescue of -0.247%. COC(=O)C(C(=O)Nc1cccc(C)n1)C1CCCCCC1 (configuration not stated) gave a growth rescue of -0.474%. CCOC(=O)C1CCCN(C(=O)CN(c2ccc(OC)cc2)S(=O)(=O)c2c(C)noc2C)C1 (configuration not stated) showed a growth rescue of 0.46%. Molecule CC[C@]12c3[nH]c4ccc(OC)cc4c3CCN1C(=O)C(CC(=O)NCc1ccco1)C[C@@H]2C(=O)N1CCN(C(=O)C2CC2)CC1 (some centres not stated) has a growth rescue of -1.76%. Work on Cc1cc(NC(=O)CSCc2nc(-c3cccc(Cl)c3)oc2C)no1 yielded a growth rescue of -0.561%. For O=C(O)c1c(NC(=O)N2CCCC2)sc2c1CCCC2, the growth rescue was 232% (active). In the case of CN(C)C(=O)CCC(=O)N1CCCCC1C(=O)Nc1ccc(Oc2ccccc2F)cc1 (configuration not stated), the growth rescue is reported as 141% (active). Cc1cc(C)cc(N)c1 gave a growth rescue of -0.449%. Work on CC(=O)OCc1cc(=O)n(C)c(=O)n1C yielded a growth rescue of -0.117%. With CC1CCCN(CC(O)COCc2ccccc2)C1 (configuration not stated) the growth rescue was -0.272%. Molecule CCCCNc1nc2c(c(=O)n(C)c(=O)n2C)n1Cc1cccc(OC)c1 has a growth rescue of 0.511%. In the case of NS(=O)(=O)c1ccc(CNC(=S)NC(=O)c2ccco2)cc1, the growth rescue is reported as 0.284%. CCCC1OC23CCCCC2C(C#N)(C#N)C1(C#N)C(=N)O3 (configuration not stated) showed a growth rescue of -1.17%. For CC1=CC(C)(C)N(C(=O)CSc2nccn2C)c2cc(C)ccc21, the growth rescue was -0.0285%. With COC(=O)c1cccc([N+](=O)[O-])c1CS(=O)(=O)c1ccc(C)cc1 the growth rescue was -1.34%.
